Results: PubChem BioAssay (NCI)
The panel holds about 83,000 compounds, 20% with a hit somewhere; the sample as a whole holds those more often.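 Each cell line was grown in a 96-well plate and treated with one concentration of compound for 48 hours. Values below 10 were considered active.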

Columns and labels:
Assay in all cases: NCI-60 one-dose screen, 48 h (100 = growth as untreated, 0 = no growth, -100 = all killed)
Conditions in all cases: 10 µM unless noted
[1] = system: NCI-H23 lung
[2] = system: NCI-H226 lung
[3] = system: NCI-H322M lung
[4] = system: HOP-62 NSCLC
[5] = system: NCI-H460 lung
[6] = system: HOP-92 NSCLC
[7] = system: NCI-H522 lung
[8] = system: A549/ATCC NSCLC
[9] = system: 786-0 renal
[10] = system: COLO 205 colon
[11] = system: DU-145 prostate
[12] = system: MALME-3M melanoma
[13] = system: MDA-MB-231 breast
[14] = system: RXF 393 renal
[15] = system: SF-268 CNS
[16] = system: SF-295 CNS
[17] = system: SF-539 CNS
[18] = system: UACC-257 melanoma
[19] = system: M14 melanoma
[20] = system: K-562 leukemia

Measured: growth

CC(=O)Nc1ccc(/C=C2\SC(=S)N(/C=C(\C(C)=O)C(N)=O)C2=O)cc1
inactive: [1] 97.5% | [2] 86.2% | [3] 102% | [4] 82.5% | [5] 99.4% | [6] 68.2% | [7] 84.2% | [8] 84.9% | [9] 88.1% | [10] 92.1% | [11] 106% | [12] 87.8% | [13] 98.9% | [14] 93% | [15] 96.2% | [16] 93.6% | [17] 92.5% | [18] 87.8% | [19] 81%

O=[N+]([O-])c1ccc2[nH]c(=S)n(/C=C(/c3ccc(Cl)cc3Cl)S(=O)(=O)Cc3ccc(Cl)cc3Cl)c2c1
inactive: [1] 96.2% | [2] 106% | [3] 100% | [4] 90.3% | [5] 108% | [6] 112% | [7] 88.6% | [8] 83.3% | [9] 94.6% | [10] 99% | [11] 102% | [20] 102% | [13] 96.2% | [14] 109% | [15] 97% | [16] 97.4% | [17] 99.6% | [18] 86.5% | [19] 93.6%

CCOc1ccncc1[N+](=O)[O-]
inactive: [1] 106% | [2] 102% | [3] 110% | [4] 99.1% | [5] 108% | [6] 102% | [7] 106% | [8] 97.5% | [9] 106% | [10] 110% | [11] 108% | [20] 100% | [13] 114% | [14] 113% | [15] 103% | [16] 108% | [17] 108% | [18] 95.2% | [19] 106%

NNC(=O)N/N=C1\C(=O)N(c2nccs2)C(=O)C(=O)C1c1nc2ccccc2s1 (configuration not stated)
inactive: [1] 95.6% | [2] 89.1% | [3] 105% | [4] 81.3% | [5] 101% | [6] 98.6% | [7] 83.1% | [8] 75.8% | [9] 118% | [10] 98.6% | [11] 103% | [12] 98.7% | [13] 90.4% | [14] 106% | [15] 96.3% | [16] 109% | [17] 106% | [18] 68.9% | [19] 105%

CC(C)N1CC(=O)N2CSCC2C1=O (configuration not stated)
inactive: [1] 111% | [2] 104% | [3] 115% | [4] 111% | [5] 108% | [6] 126% | [7] 102% | [8] 103% | [9] 107% | [10] 114% | [11] 107% | [20] 104% | [13] 120% | [14] 104% | [15] 106% | [16] 105% | [17] 97.6% | [18] 108% | [19] 104%

C=COC(=O)CCOCC(CC)CCCC (configuration not stated)
inactive: [1] 105% | [2] 98.7% | [3] 98.7% | [4] 97.3% | [5] 106% | [6] 111% | [7] 109% | [8] 89.6% | [9] 91.2% | [10] 111% | [11] 96.5% | [20] 92.9% | [13] 106% | [14] 108% | [15] 99.5% | [16] 102% | [17] 105% | [18] 108% | [19] 99.9%

Cc1ccc[n+](CCC(N)=O)c1
inactive: [1] 95.3% | [2] 99.6% | [3] 103% | [4] 87.2% | [5] 91.4% | [6] 91.5% | [7] 90.2% | [8] 93.7% | [9] 94.4% | [10] 107% | [11] 103% | [12] 79.3% | [13] 92.3% | [14] 106% | [15] 97.6% | [16] 93.5% | [17] 87.3% | [18] 103% | [19] 109%

OC(CCN1CCCCC1)(c1ccccc1)c1ccccc1
inactive: [1] 98.6% | [2] 104% | [3] 97.6% | [4] 110% | [5] 116% | [6] 85.6% | [7] 98.4% | [8] 104% | [9] 98.1% | [10] 103% | [11] 115% | [12] 95.4% | [13] 105% | [14] 91.7% | [15] 104% | [16] 111% | [17] 117% | [18] 100% | [19] 99.2%

Nc1ncnc2c1ncn2C1OC(CO)C2OC21 (configuration not stated)
inactive: [1] 107% | [2] 93.8% | [3] 118% | [4] 96.6% | [5] 109% | [6] 102% | [7] 94.6% | [8] 102% | [9] 108% | [10] 107% | [11] 113% | [20] 104% | [13] 112% | [14] 103% | [15] 104% | [16] 106% | [17] 110% | [18] 98.6% | [19] 102%

COCC(N)=O
inactive: [1] 103% | [2] 99% | [3] 100% | [4] 95% | [5] 108% | [6] 94.5% | [7] 100% | [8] 104% | [9] 92% | [10] 111% | [11] 98.4% | [20] 91.8% | [13] 108% | [14] 108% | [15] 103% | [16] 102% | [17] 96% | [18] 116% | [19] 105%

CC1CC2C3CCC4=CC(=O)CCC4(C)C3CCC2(C)C1(O)C(=O)CO (configuration not stated)
inactive: [1] 115% | [2] 103% | [3] 109% | [4] 106% | [5] 117% | [6] 100% | [7] 92.2% | [8] 88.6% | [9] 112% | [10] 117% | [11] 130% | [20] 98.4% | [13] 108% | [14] 122% | [15] 121% | [16] 124% | [17] 107% | [18] 114% | [19] 111%

c1cc(CNCCNCc2ccncc2)ccn1
inactive: [1] 112% | [2] 103% | [3] 97% | [4] 103% | [5] 116% | [6] 97.5% | [7] 108% | [8] 97.7% | [9] 104% | [10] 113% | [11] 115% | [20] 108% | [13] 104% | [14] 107% | [15] 104% | [16] 104% | [17] 105% | [18] 93.7% | [19] 109%

CC(=O)NNC(=S)/N=C\C(C(=O)c1ccccc1)=C(/O)c1ccccc1
inactive: [1] 90.1% | [2] 96.2% | [3] 94.1% | [4] 88.2% | [5] 110% | [6] 100% | [7] 86.3% | [8] 87.3% | [9] 99.8% | [10] 108% | [11] 108% | [20] 101% | [13] 89.6% | [14] 97.7% | [15] 99.2% | [16] 108% | [17] 101% | [18] 102% | [19] 103%

CC(O)C(F)(F)C(F)(F)C(F)(F)F (configuration not stated)
inactive: [1] 111% | [2] 102% | [3] 114% | [4] 104% | [5] 110% | [6] 117% | [7] 93.8% | [8] 110% | [9] 102% | [10] 116% | [11] 119% | [20] 111% | [13] 118% | [14] 103% | [15] 115% | [17] 96.6% | [18] 107% | [19] 103%

COc1ccc2c(ccc[n+]2C)c1
inactive: [1] 99.6% | [2] 110% | [3] 105% | [4] 106% | [5] 106% | [6] 110% | [7] 54.7% | [8] 108% | [9] 97.3% | [10] 111% | [11] 126% | [12] 110% | [13] 101% | [14] 136% | [15] 125% | [16] 114% | [17] 101% | [18] 98.2% | [19] 108%

O=S(=O)(O)c1ccc(O)c(C2CCCCC2)c1
inactive: [1] 112% | [2] 98.4% | [3] 103% | [4] 87.4% | [5] 108% | [6] 93.2% | [7] 98.5% | [8] 96.6% | [9] 91.1% | [10] 105% | [11] 112% | [20] 123% | [13] 112% | [14] 105% | [15] 105% | [16] 100% | [17] 98.2% | [18] 99.3% | [19] 101%

COc1cccc(C(=O)NNC(=O)c2cccc3ccccc23)c1
inactive: [1] 107% | [2] 105% | [3] 122% | [4] 97.7% | [5] 117% | [6] 97.2% | [7] 102% | [8] 96% | [9] 104% | [10] 108% | [11] 117% | [20] 98.4% | [13] 110% | [14] 115% | [15] 110% | [16] 124% | [17] 114% | [18] 109% | [19] 107%
